From PubChem BioAssay (NCATS)
Several values for one entry are separate records, joined by “and”; a condition that tells them apart may be missing. Equal entries are not always repeated. Results filed as inconclusive are left out. Activity calls are given as the source filed them. Calls follow the shape of the dose curve; as a rule, active = well fitted curve in the direction sought with a large enough effect; inconclusive = small, poorly fitted or top-dose-only effect, or another doubt; inactive = no such curve, though single readings can be large; an effect the other way counts as inactive or inconclusive. Residues, ends and D or L forms follow the SMILES beside them. *: point of attachment. Cbz = O=C(OCc1ccccc1)*

test: Primary qHTS for inhibitors of nuclear receptor binding SET domain protein 2 (NSD2) in an isogenic RCH-ACV NSD2 p.E1099K mutant (9B) (AID 1645876); details: RCH-ACV NSD2 E1099K (9B) viability, CellTiter-Glo, 72 h; series mostly up to 44.9 µM
Also: nearly all actives have a fitted effect of over 70% in size.
Potency is read from the fitted curve at half-maximal effect.

SMILES	Potency
O=C(O)CCCCCC(=O)NN=C1CCCC1	inactive
NC1=N[C@H]2[C@H](CS[C@H]2CCCCC(=O)O)N1	inactive
OC[C@@H](O)[C@@H](O)[C@H](O)[C@@H](O)CO	inactive
C=CC(=O)N1CCc2ccc(-n3c(=O)ccc4cnc5ccc(-c6cnn(C)c6)cc5c43)cc21	0.363 µM (active)
CCc1c(O)cc(O)c(C(=O)c2ccc(OCCN3CCOCC3)c(OC)c2)c1CC(=O)N(CCOC)CCOC	0.372 µM (active)
C[C@H](NC(=O)[C@@H](O)c1cc(F)cc(F)c1)C(=O)N[C@@H]1C(=O)N(C)c2ccccc2-c2ccccc21	inactive
COc1ccc(S(=O)(=O)Nc2cccnc2Nc2ccc(O)cc2)cc1	9.34 µM (active)
CC(C)(N)c1ccc(-c2nc3ccccc3nc2-c2ccccc2)cc1	16.3 µM (active)
CC[C@@]1([C@@H]2O[C@@H]([C@H]3O[C@@](O)(CO)[C@H](C)C[C@H]3C)C[C@H]2C)CC[C@H]([C@]2(C)CC[C@]3(C[C@H](O)[C@@H](C)[C@@H]([C@@H](C)[C@@H](OC)[C@H](C)C(=O)O)O3)O2)O1	0.162 µM (active)
c1cc(N[C@@H]2CCNC2)nc(-c2cnc3ccc(-c4cn[nH]c4)cn23)c1	2.63 µM (active)
CC(C)C[C@@H](C=O)NC(=O)[C@H](CC(C)C)NC(=O)[C@H](CC(C)C)NC(=O)OCc1ccccc1 (Cbz-Leu-Leu-Leu-aldehyde)	1.05 µM (active)
Cc1ncc(-c2ccnc(Nc3ccc(S(C)(=O)=O)cc3)n2)n1C(C)C	1.45 µM (active) and 742 nM (active)
CC(C)n1cnc2c(NCCc3ccc(O)cc3)nc(-c3csc4ccccc34)nc21	20.5 µM (active)
N=c1ccn2c(n1)O[C@H]1[C@@H](O)[C@@H](CO)O[C@H]12	0.0209 µM (active)
COc1cc(C[C@@H](CO)[C@H](CO)Cc2ccc(O)c(OC)c2)ccc1O	inactive
COc1ccc2c(c1OC)C(=O)OC2[C@H]1c2c(cc3c(c2OC)OCO3)CCN1C (stereo partly specified)	20.9 µM (active)
CCN(CC)Cc1ccc2cc(COC(=O)Nc3ccc(C(=O)NO)cc3)ccc2c1	290 nM (active) and 742 nM (active)
O=C(Nc1ccc(Oc2ccnc3[nH]ccc23)c(F)c1)c1cccn(-c2ccc(F)cc2)c1=O	16.6 µM (active)
CC(C)C[C@H](NC(=O)[C@@H](NC(=O)c1cccc(-c2ccccc2)n1)[C@@H](C)O)B(O)O	29 nM (active) and 32.3 nM (active)

test: Primary qHTS for inhibitors of nuclear receptor binding SET domain protein 2 (NSD2) in an RCH-ACV wild type WT cells (2C) (AID 1645877); details: RCH-ACV (leukaemia line) NSD2 WT (2C) viability, CellTiter-Glo, 72 h; series mostly up to 44.9 µM

SMILES	Potency
COc1cc(O)c2c(c1)C1OC1C[C@H](O)[C@H](O)C(=O)C=CC[C@H](C)OC2=O (stereo partly specified)	3.32 µM (active)
CN(C)c1ccc(C(=O)NCCCCCCC(=O)NO)cc1	0.934 µM (active)
CC(=O)NC(CS)C(=O)O (stereo unspecified)	inactive
CN1CCCN(C(=O)c2cccc(-c3ccc(C=C4C(=O)Nc5ccc(Cl)cc54)o3)c2)CC1	0.184 µM (active)
Cc1ccc(O)c(C(CCN(C(C)C)C(C)C)c2ccccc2)c1 (stereo unspecified)	inactive
Cc1ccccc1C(=O)Nc1ccc(C(=O)N2CCCC(O)c3cc(Cl)ccc32)c(C)c1 (stereo unspecified)	15 µM (active)
C=C(C)[C@@H]1CC[C@]2(C(=O)O)CC[C@]3(C)[C@H](CC[C@@H]4[C@@]5(C)CC[C@H](O)C(C)(C)[C@@H]5CC[C@]43C)[C@@H]12	inactive
Cc1cncc2cccc(S(=O)(=O)N3CCCN(C(=O)CN)C[C@@H]3C)c12	1.45 µM (active)
CCNC(=O)Nc1ccc(-c2nc3c(c(N4CCOC[C@H]4C)n2)CCN(C2COC2)C3)cc1	1.3 µM (active)
O=C(O)CCCCCC(=O)NN=C1CCCC1	inactive
OC[C@@H](O)[C@@H](O)[C@H](O)[C@@H](O)CO	inactive
C=CC(=O)N1CCc2ccc(-n3c(=O)ccc4cnc5ccc(-c6cnn(C)c6)cc5c43)cc21	0.323 µM (active)
CCc1c(O)cc(O)c(C(=O)c2ccc(OCCN3CCOCC3)c(OC)c2)c1CC(=O)N(CCOC)CCOC	0.148 µM (active)
C[C@H](NC(=O)[C@@H](O)c1cc(F)cc(F)c1)C(=O)N[C@@H]1C(=O)N(C)c2ccccc2-c2ccccc21	inactive
COc1ccc(S(=O)(=O)Nc2cccnc2Nc2ccc(O)cc2)cc1	9.34 µM (active)
CC(C)(N)c1ccc(-c2nc3ccccc3nc2-c2ccccc2)cc1	20.5 µM (active)
CCOC(=O)[C@@H](N)Cc1ccc(-c2cc(O[C@H](c3ccc(Cl)cc3-n3ccc(C)n3)C(F)(F)F)nc(N)n2)cc1	23.5 µM (active)
CC[C@@]1([C@@H]2O[C@@H]([C@H]3O[C@@](O)(CO)[C@H](C)C[C@H]3C)C[C@H]2C)CC[C@H]([C@]2(C)CC[C@]3(C[C@H](O)[C@@H](C)[C@@H]([C@@H](C)[C@@H](OC)[C@H](C)C(=O)O)O3)O2)O1	0.102 µM (active)
c1cc(N[C@@H]2CCNC2)nc(-c2cnc3ccc(-c4cn[nH]c4)cn23)c1	0.934 µM (active)
CC(C)C[C@@H](C=O)NC(=O)[C@H](CC(C)C)NC(=O)[C@H](CC(C)C)NC(=O)OCc1ccccc1 (Cbz-Leu-Leu-Leu-aldehyde)	0.934 µM (active)
Cc1ncc(-c2ccnc(Nc3ccc(S(C)(=O)=O)cc3)n2)n1C(C)C	916 nM (active) and 525 nM (active)
CC(C)n1cnc2c(NCCc3ccc(O)cc3)nc(-c3csc4ccccc34)nc21	26.3 µM (active)
N=c1ccn2c(n1)O[C@H]1[C@@H](O)[C@@H](CO)O[C@H]12	0.0235 µM (active)
COc1cc(C[C@@H](CO)[C@H](CO)Cc2ccc(O)c(OC)c2)ccc1O	inactive
COc1ccc2c(c1OC)C(=O)OC2[C@H]1c2c(cc3c(c2OC)OCO3)CCN1C (stereo partly specified)	23.5 µM (active)
CCN(CC)Cc1ccc2cc(COC(=O)Nc3ccc(C(=O)NO)cc3)ccc2c1	230 nM (active) and 525 nM (active)
CC(C)C[C@H](NC(=O)[C@@H](NC(=O)c1cccc(-c2ccccc2)n1)[C@@H](C)O)B(O)O	18.3 nM (active) and 22.9 nM (active)
